Source: PubChem BioAssay AID493087 (The Scripps Research Institute Molecular Screening Center, 2011)
Screen size: about 340,000 compounds; about 240 (0.071%) were called active. This is one part of a sample in which actives are shown more often than they occur.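 The calls were made as follows: active = activation above the mean of all tested compounds plus 3 SD, set per screening campaign (cut at about 17% in these data); inactive = the rest.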

target: Insulin-degrading enzyme (Homo sapiens) (UniProt P14735); assay: enhanced cellular IDE Abeta cleavage – fluorescence polarization, HEK cells, FAbeta-B substrate, primary screen (AID 493087); conditions: at 5.96 µM, stronger effect = higher value, 0% vehicle, 100% cell-free pure enzyme wells
Sequence (P14735 whole entry, looked up): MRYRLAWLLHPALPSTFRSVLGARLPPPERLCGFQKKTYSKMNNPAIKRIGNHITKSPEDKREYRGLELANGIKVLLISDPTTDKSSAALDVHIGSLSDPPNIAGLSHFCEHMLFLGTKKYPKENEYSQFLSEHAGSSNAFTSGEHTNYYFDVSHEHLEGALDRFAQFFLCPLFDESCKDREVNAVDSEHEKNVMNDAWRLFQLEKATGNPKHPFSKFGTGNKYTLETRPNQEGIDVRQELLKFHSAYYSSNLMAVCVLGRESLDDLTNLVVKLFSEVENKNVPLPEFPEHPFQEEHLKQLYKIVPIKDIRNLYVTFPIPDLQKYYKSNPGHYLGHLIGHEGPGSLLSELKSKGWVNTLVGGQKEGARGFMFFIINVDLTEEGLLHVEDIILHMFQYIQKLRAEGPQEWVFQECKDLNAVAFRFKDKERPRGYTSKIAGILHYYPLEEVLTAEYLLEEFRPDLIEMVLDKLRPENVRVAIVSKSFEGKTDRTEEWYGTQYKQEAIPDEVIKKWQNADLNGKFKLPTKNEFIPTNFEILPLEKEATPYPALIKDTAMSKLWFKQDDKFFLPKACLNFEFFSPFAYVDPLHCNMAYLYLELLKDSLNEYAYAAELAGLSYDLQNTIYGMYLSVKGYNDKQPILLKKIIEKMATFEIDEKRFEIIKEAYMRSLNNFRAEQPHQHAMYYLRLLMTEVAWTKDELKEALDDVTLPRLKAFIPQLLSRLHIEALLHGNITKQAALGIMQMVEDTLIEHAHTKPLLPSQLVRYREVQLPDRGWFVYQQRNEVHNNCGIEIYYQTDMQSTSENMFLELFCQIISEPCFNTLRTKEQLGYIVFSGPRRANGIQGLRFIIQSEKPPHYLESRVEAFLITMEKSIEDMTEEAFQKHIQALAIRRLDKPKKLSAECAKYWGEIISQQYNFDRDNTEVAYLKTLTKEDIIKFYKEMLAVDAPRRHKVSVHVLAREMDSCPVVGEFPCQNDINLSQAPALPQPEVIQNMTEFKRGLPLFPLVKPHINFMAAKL

activation, inactive:
CCCN(CC(=O)Nc1ccc(C(N)=O)cc1)CC(=O)Nc1ccccc1C 0.5%, Brc1ccccc1C1Nc2cccc3cccc(c23)N1 8.61%, O=C(Nc1cc2c3c(c1)C1CCCC1CN3CC1CCCC21)c1ccc([N+](=O)[O-])cc1 (configuration not stated) 1.32%, Cn1c(=O)n(C)c2cc(S(=O)(=O)Nc3ccc(F)cc3)ccc21 4.63%, Cc1cc(C)cc(NC(=O)NC2CCCCCCC2)c1 0.99%, CCOC(=O)c1cccc(NC(=O)CN2C(=O)C3CC=CCC3C2=O)c1 (configuration not stated) 1.23%, COc1ccccc1/C=C/C1=NC(=C\N(C)C)/C(=O)O1 -5.01%, Cc1cccc(N2CCN(C(=O)c3cc4c(=O)[nH]c5ccccc5c4n3C)CC2)c1C 0.68%, CCN1CCN(C2CCCCC2NS(=O)(=O)c2ccc(Cl)cc2)CC1 (configuration not stated) 5.06%, Cn1c(N)c(C(=O)COC(=O)/C=C/c2cccc(C(F)(F)F)c2)c(=O)n(C)c1=O 4.24%, Oc1ccc(-c2nc3ccccc3nc2-c2ccc(O)cc2O)c(O)c1 3.04%, COc1ccc(S(=O)(=O)c2c[nH]c(=S)[nH]c2=O)cc1Cl -1.33%, COc1ccc(Cn2cc(CN3CCS(=O)(=O)N(Cc4ccc(-c5cccc(Cl)c5)cc4)C(C)C3=O)nn2)cc1 (configuration not stated) 1.16%, Cc1cccc(CCNC(=O)Cn2ncc3c([nH]c4ccc(C)cc43)c2=O)c1 4.1%, N#C/C(=C/c1cccc([N+](=O)[O-])c1)c1nnc2n1CCCCC2 1.53%, Cc1cccc2c1cnn2C(=O)CCC(=O)NC1CCCCC1 0.37%, CCN1CCN(C(=O)C2(NC(=O)Nc3cccc(F)c3)CCCCC2)CC1 4.93%, Cn1c2c(c(=O)n(C)c1=O)[C@@H]1c3c(ccc4ccccc34)OC[C@@H]1CO2 9.31%, COc1ccc(C2C(C#N)=C(N)Oc3n[nH]c(C)c32)cc1CN1CCN(c2ccc(F)cc2)CC1 (configuration not stated) -3.14%, NS(=O)(=O)c1ccc(NC(=O)COC(=O)c2c3c(nc4ccccc24)/C(=C\c2ccc4c(c2)OCO4)CCC3)cc1 1.16%, COc1cccc2sc(N(CCCN(C)C)C(=O)CCS(=O)(=O)c3ccccc3)nc12 5.71%, COc1ccc(CCNC(=O)CCNS(=O)(=O)c2cc(Br)cnc2N)cc1OC 3.78%, O=C(Nc1ccccc1C(=O)N1CCCCC1)c1ccco1 7.42%, CCOC(=O)C1(CC2CCCCO2)CCN(Cc2nc(-c3cccs3)oc2C)CC1 (configuration not stated) -1.12%, Cc1ccc(S(=O)(=O)N2C[C@@H]3CCCC[C@@H]3[C@@H](C)[C@H]2c2cn(Cc3ccccc3)c3ccc(F)cc23)cc1 0.65%, COCCN(C(=S)Nc1cccc(Cl)c1C)C(C)c1ccco1 (configuration not stated) 1.29%, CC(C)(C)c1nnc2sc(SCC(O)=C(C#N)c3nc4ccccc4[nH]3)nn2c1=O -2.57%, O=C(CN1CCN(c2cccc(Cl)c2)CC1)Nc1ccc(S(=O)(=O)N2CCOCC2)cc1 -1.02%, CC(C#N)(NC(=O)CN1CCN(S(=O)(=O)c2cc(C(F)(F)F)ccc2Cl)CC1)C1CC1 (configuration not stated) 5.5%, Cc1ccc(NC(=O)C(c2ccccc2)N2CCN(C(=O)c3ccco3)CC2)cc1 (configuration not stated) 0.44%, COC(=O)C1=CN(Cc2ccc(OC)cc2)C=C(C(=O)OC)C1c1ccc(O)c(OC)c1 5.83%, Cc1ccc(-c2nn(C(C)(C)C)c3ncnc(N)c23)cc1 2.32%, O=C1CCC[C@@H]2CC(N3CCCCC3)C[C@@H]3CCN1[C@H]23 (some centres not stated) 3.58%, CCn1c(=O)cc(SCC(=O)NCc2ccc3c(c2)OCO3)c2ccccc21 2.55%, CSc1ccccc1OCc1cc(C(=O)N2C[C@H]3CC[C@H]2C3)no1 0.59%, CCOc1ccc(CCNC(=O)COC(=O)C2CCN(S(=O)(=O)c3ccccc3)CC2)cc1OCC 2.21%, O=C(CSc1nc2nccnc2c(=O)n1Cc1cccs1)Nc1ccccc1F -1.39%, COCCNC(=O)COc1ccccc1C 3.83%, Cc1noc(C)c1C(=O)OC(C)C(=O)Nc1ccc2c(c1)OCO2 (configuration not stated) 0.42%, CNC(=O)NC(=O)C(OC(=O)c1cccc(S(=O)(=O)N2CCCCC2)c1)c1ccccc1 (configuration not stated) -3.23%, CCOC(=O)C1(CCOc2ccccc2)CCN(Cc2cc(OC)cc(OC)c2)CC1 -1.76%, O=C(N/C(=C\c1ccc(F)cc1)C(=O)N1CCCCCC1)c1ccccc1 5.73%, O=C(CSc1ncnc2sccc12)NC1CCS(=O)(=O)C1 (configuration not stated) 6.28%, CSc1nnnn1-c1c(C)cc(C)cc1C -3%, CC1=C(C)CC(C(=O)NNC(=O)c2csc3c2CCC(C(C)(C)C)C3)C(C(=O)O)C1 (configuration not stated) 4.06%, O=C1c2ccccc2C(=O)N1CCC(c1ccccc1)c1ccco1 (configuration not stated) 7.64%, CCOCCCNC(=O)c1c[nH]c2cc(C)ccc2c1=O 4.46%, Cc1ccc(-c2nc(COC(=O)c3c(C)noc3C)cs2)cc1 -2.15%, O=C1CC(c2ccccc2)C(=O)N2C(=O)CC(c3ccccc3)C(=O)N12 (configuration not stated) 3.82%, COC(=O)c1c(C)cc(O)c(C)c1O -0.29%, C=CCNC(=S)/N=c1/ccccn1Cc1ccccc1 4.17%, O=C(NCCCn1ccnc1)C(=O)NCC1OCCN1S(=O)(=O)c1cc(F)ccc1F (configuration not stated) 4.73%, O=C1OCC2=C1C(c1ccccc1)CC(=O)N2c1cccc(F)c1 (configuration not stated) 2.91%, CCCC(C)C(=O)OCC(=O)Nc1c(Br)cc(C)cc1Br (configuration not stated) 4.33%, COC1C(CO)OC(n2cnc3c(=S)nc(N)[nH]c32)C1O (configuration not stated) -9.08%, OC(COc1ccccc1)CN1CCN(c2cccc(Cl)c2)CC1 (configuration not stated) 5.12%, Cc1cccc(NC(=O)CSc2nnc(CCNC(=O)OC(C)(C)C)o2)c1C -0.87%, O=C(C1Cc2ccccc2CN1C(=O)c1ccco1)N1CCN(c2ccccc2)CC1 (configuration not stated) 4.46%, Cc1cc(=O)oc(C)c1C(=O)NCCN(C)Cc1ccccc1 -4.58%, CCOCc1c(C(=O)N2CCN(Cc3ccc(Br)s3)CC2)oc2ccccc12 7.28%, Cc1ccc(S(=O)(=O)N(C)C)cc1NC(=O)CN1c2cccc3cccc(c23)S1(=O)=O -4.07%, COc1ccc(NS(=O)(=O)c2ccc(N3CCN(CCO)CC3)c([N+](=O)[O-])c2)cc1 4.53%, CCc1nccn1S(=O)(=O)c1cccc([N+](=O)[O-])c1 6.7%, CCOC(=O)C1CCCN(C(=O)c2ccc(CS(=O)(=O)c3ccc(Br)cc3)o2)C1 (configuration not stated) -1.91%, CC(=O)c1cccc(-n2nnnc2SCC(=O)NNC(=O)C2CCCCC2)c1 6.48%, COc1cc2ccccc2cc1C(=O)N(CCN(C)C)c1nc2c(F)cccc2s1 6.93%, COc1ccccc1CC(NC(C)=O)C(=O)NC1CCN(C(=O)Nc2ccccc2Cl)CC1 (configuration not stated) 3.56%, CC(=O)c1ccc(N2CCN(CC(O)c3ccccc3)CC2)cc1 (configuration not stated) 3.22%, COc1ccc(-c2oc3ncn(Cc4ccco4)c(=N)c3c2-c2ccc(OC)cc2)cc1 5.41%, Cc1ccc(CC(=O)N(C)CC(=O)N(CC(C)C)c2c(N)n(CC(C)C)c(=O)[nH]c2=O)cc1C -3.16%, O=C(O)CCn1cc(/C=C/C(=O)c2ccc(Cl)cc2)c(-c2cccc(Br)c2)n1 7.16%, CCC(=O)Nc1cccc(C2=NOC3(C2)C[C@@H](C(N)=O)N(C(=O)c2cc([N+](=O)[O-])cc([N+](=O)[O-])c2C)C3)c1 (some centres not stated) 5.78%, COc1ccc(C2NC(=O)c3ccccc3N2)cc1 (configuration not stated) 3.47%, Cc1ccc(NC2CCCN(C(=O)CCC3(C)CC3)C2)cc1C (configuration not stated) 3.99%, CC(=O)N1c2ccc(S(=O)(=O)N3CCCC(C(=O)Nc4cccc(F)c4)C3)cc2CC1C (configuration not stated) 5.74%, Cc1ccsc1C(=O)NC1CCCCC1C (configuration not stated) -2.46%, O=S(=O)(c1ccc2ccccc2c1)N1CCN(S(=O)(=O)N2CCOCC2)CC1 -4.09%, CCCCSCCCNC(=O)C1CCC(CNS(=O)(=O)c2ccc(NC(C)=O)cc2)CC1 (configuration not stated) -0.18%, CCOC(=O)C1(CCOc2ccccc2)CCN(Cc2cc(OC)c(O)cc2Cl)CC1 2.9%, Cc1cc(C)c(S(=O)(=O)Nc2c(C)n(C)n(-c3ccccc3)c2=O)cc1[N+](=O)[O-] 0.96%, CC(C)C(NC(=O)c1c(F)cccc1F)C(=O)NNC(=O)c1ccccc1 (configuration not stated) 5.51%, Cc1ccc(CNC(=O)C2CCN(S(=O)(=O)c3ccc4nc5c(c(C(=O)O)c4c3)CC(C)CC5)CC2)cc1 (configuration not stated) -1.27%, O=C(O)c1ccc(S(=O)(=O)N2CCC(Cc3ccccc3)CC2)cc1 -5.76%, CCN1CCN(c2cc3nc(C)n(Cc4ccccc4)c(=O)c3cc2NC(=O)c2ccccc2F)CC1 2.61%

activation, active:
Oc1ccc(C2Nc3cccc4cccc(c34)N2)cc1 19.4%, CCOC(=O)/C=C/CN(C(=O)OC(C)(C)C)S(=O)(=O)N1CC=CC1 34.8%, Oc1ccc2ccc3cccc[n+]3c2c1 26.2%
